Sfp inh: qHTS Assay for Inhibitors of Bacillus subtilis Sfp phosphopantetheinyl transferase (PPTase) | Biochemical Sfp PPTase activity, qHTS | 4'-phosphopantetheinyl transferase ffp (Bacillus subtilis), Q9F4F7 | AID 1490, 2009 | Potency, µM, usual class: inhibitors | 310,000 compounds, 3.5% hits;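 also: the enzyme is Sfp with the accession as filed and its product quenches rhodamine fluorescence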
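Fluorescence-quenching assay: 15 nM Sfp-PPTase preincubated 15 min at room temperature with compound, then 5 uM rhodamine-CoA and 12.5 uM BHQ-2-labelled YbbR peptide added. Fluorescence (ex 525/em 598 nm) read at start and after 30 min; difference gives rate.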
G9a block: qHTS Assay for Inhibitors of Histone Lysine Methyltransferase G9a. Potency, µM (highest dose often 102 µM), actives largely listed as inhibitors. Histone-lysine N-methyltransferase EHMT2 (Homo sapiens), Q96KQ7. G9a H3K9 monomethylation, AlphaScreen, 2 h. 350,000 compounds, 8.8% hits. AID 504332, 2011; also: nearly all actives have a fitted effect of over 75% in size
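Signal arises when biotinylated H3K9 peptide, once monomethylated, bridges streptavidin donor and antibody-captured acceptor beads. Enzyme at 20 nM was preincubated 15 min with test compounds; peptide 500 nM and SAM 20 uM then reacted for 2 h.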
HP1b binding inh: HTS for Inhibitors of HP1-beta Chromodomain Interactions with Methylated Histone Tails. AlphaScreen HP1-beta / biotin-H3K9me3 peptide binding. 390,000 compounds, 0.56% hits. Potency, µM (series often up to 114 µM), actives largely listed as inhibitors; also: nearly all actives have a fitted effect of over 70% in size
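Compound inhibition of the preformed complex between 50 nM HP1-beta and 50 nM biotinylated H3K9me3 peptide was read by AlphaScreen. Buffer was PBS pH 7.4 with 0.01% Tween-20. Incubations ran 30 min at room temperature, with 10 ug/mL donor/acceptor beads.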
BAZ2B block: qHTS Assay for Inhibitors of BAZ2B | AID 504333, 2011 | AlphaScreen BAZ2B-H3K14Ac peptide displacement | 360,000 compounds, 4.4% hits | Potency, µM (titrated, usually from 114 µM), usual class: inhibitors; also: nearly all actives have a fitted effect of over 60% in size
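Complex of BAZ2B and biotin-H3K14Ac (50 nM apiece) forms over 30 min at RT, then faces library compounds up to 110 uM for another 30 min; AlphaScreen beads added, 20 min dark incubation, luminescence read.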
L3MBTL1 inh: qHTS Assay for the Inhibitors of L3MBTL1; Lethal(3)malignant brain tumor-like protein 1 (Homo sapiens), Q9Y468; AlphaScreen L3MBTL1–H3K9me1 peptide binding; Potency, µM (titrated, usually from 57.1 µM), most hits filed as inhibitors; 230,000 compounds, 0.66% hits; also: nearly all actives have a fitted effect of over 60% in size
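Read-out is AlphaScreen signal from streptavidin donor and nickel chelate acceptor beads (10 ug/mL final each) bridging L3MBTL1 (50 nM) and biotinylated K9-monomethylated H3(1-15) peptide (75 nM), after 30 min compound exposure at room temperature.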
JMJD2A Tudor inh: qHTS Assay for Inhibitors of JMJD2A-Tudor Domain | AlphaScreen JMJD2A-Tudor / H3K4me3 peptide binding | Potency, µM (series often up to 114 µM), actives largely listed as inhibitors | 390,000 compounds, 4.4% hits; also: nearly all actives have a fitted effect of over 50% in size
Target sequence (O75164 whole entry, looked up, the tested form may be a part): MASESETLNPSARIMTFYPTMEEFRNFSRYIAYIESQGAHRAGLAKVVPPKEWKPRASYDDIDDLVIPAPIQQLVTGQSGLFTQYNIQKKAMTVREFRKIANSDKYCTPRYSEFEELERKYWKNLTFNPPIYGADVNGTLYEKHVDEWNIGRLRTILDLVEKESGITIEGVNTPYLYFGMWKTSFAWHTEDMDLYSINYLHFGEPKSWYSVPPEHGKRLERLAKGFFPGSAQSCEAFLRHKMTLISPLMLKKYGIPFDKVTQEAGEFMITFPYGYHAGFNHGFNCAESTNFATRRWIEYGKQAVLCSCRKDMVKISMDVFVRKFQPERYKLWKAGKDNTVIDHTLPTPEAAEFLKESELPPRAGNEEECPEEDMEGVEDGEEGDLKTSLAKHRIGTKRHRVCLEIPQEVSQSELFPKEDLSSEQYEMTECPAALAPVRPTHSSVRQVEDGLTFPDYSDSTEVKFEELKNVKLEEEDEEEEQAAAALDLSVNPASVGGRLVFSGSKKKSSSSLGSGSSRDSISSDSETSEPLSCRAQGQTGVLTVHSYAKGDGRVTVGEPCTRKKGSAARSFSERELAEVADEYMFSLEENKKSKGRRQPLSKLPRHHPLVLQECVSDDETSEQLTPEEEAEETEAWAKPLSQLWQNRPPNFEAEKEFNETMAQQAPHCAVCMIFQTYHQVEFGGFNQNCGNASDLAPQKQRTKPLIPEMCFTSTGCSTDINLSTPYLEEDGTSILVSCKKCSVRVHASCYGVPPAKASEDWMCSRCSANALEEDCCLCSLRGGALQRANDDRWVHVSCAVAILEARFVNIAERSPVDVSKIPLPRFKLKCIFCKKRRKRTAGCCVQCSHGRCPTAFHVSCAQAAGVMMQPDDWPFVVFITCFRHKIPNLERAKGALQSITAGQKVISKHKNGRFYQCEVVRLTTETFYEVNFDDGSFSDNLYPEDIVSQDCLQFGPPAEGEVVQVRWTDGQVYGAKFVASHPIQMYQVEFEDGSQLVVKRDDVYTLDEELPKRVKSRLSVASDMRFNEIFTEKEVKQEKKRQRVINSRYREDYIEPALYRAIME
Each line names hits and unclear results; the compound was inactive in the other large screens. This is a sample that favours compounds with a hit; in the whole collection about 12% have one here. Calls follow the shape of the dose curve; as a rule, active = well fitted curve in the direction sought with a large enough effect; inconclusive = small, poorly fitted or top-dose-only effect, or another doubt; inactive = no such curve, though single readings can be large; an effect the other way counts as inactive or inconclusive.

Nc1nnc(SCc2c(F)cccc2Cl)s1	none
Cc1cc(C)c(Cn2c3ccccc3c3cnn(CC(=O)N4CCCCC4)c(=O)c32)c(C)c1	none (no result: Sfp inh, L3MBTL1 inh)
O=C(O)c1ccc2c(c1)C(=O)N([C@H](Cc1ccc(O)cc1)C(=O)O)C2=O	none (no result: HP1b binding inh)
Cc1cccc(-c2nnc(NC(=O)c3ccco3)s2)c1	none (no result: L3MBTL1 inh)
CCOc1ccc2nc(N/C(N)=N/C(=S)Nc3ccc(C)c(C)c3)nc(C)c2c1	none
COc1cccc(C2/C(=C(\O)c3ccc4c(c3)OCO4)C(=O)C(=O)N2CCN(C)C)c1OC (configuration not stated)	G9a block inconclusive
Cc1ccc(-n2c(SCC(=O)Nc3ccc4c(c3)OCCO4)nc3c([nH]c4ccccc43)c2=O)cc1	none (no result: Sfp inh, L3MBTL1 inh)
O=C(CNC(=O)c1ccccc1F)NCc1ccccn1	none (no result: Sfp inh, G9a block, BAZ2B block)
CC1(C)CC(=O)c2sc(NS(=O)(=O)c3ccc(F)cc3)nc2C1	G9a block 79.4µM
CCN1C(=O)[C@@H]2[C@@H](c3ccc(-c4ccc(Cl)c(Cl)c4)c(OC)c3)N3CCC[C@@]3(C(=O)OC)[C@@H]2C1=O	BAZ2B block inconclusive, L3MBTL1 inh inconclusive, JMJD2A Tudor inh inconclusive (no result: Sfp inh)
Cc1nn(-c2ccccc2)c(C)c1/C=N/N1CCN(c2ccccn2)CC1	Sfp inh 79µM, G9a block inconclusive, HP1b binding inh inconclusive, BAZ2B block 45µM, L3MBTL1 inh inconclusive, JMJD2A Tudor inh inconclusive
Cc1ccc(S(=O)(=O)Nc2cc(=O)[nH]c(SCc3ccccc3Cl)n2)cc1	JMJD2A Tudor inh 56µM
CCN(CC)c1cc2c(cc1F)c(=O)c(S(=O)(=O)c1cc(C)ccc1C)cn2Cc1ccccc1	none (no result: Sfp inh, L3MBTL1 inh)
CC(C)NC(=O)N1CC2(CCN(C(=O)c3ccco3)CC2)C1	none (no result: HP1b binding inh, BAZ2B block, L3MBTL1 inh, JMJD2A Tudor inh)
CCOC(=O)c1ccc(NC(=O)CCCn2c(=O)c3cccn3c3cccnc32)cc1	none (no result: Sfp inh, L3MBTL1 inh)
OCCCc1nc2n(n1)C(c1cccs1)C=C(c1ccccc1)N2 (configuration not stated)	Sfp inh inconclusive, G9a block 40µM (no result: HP1b binding inh, L3MBTL1 inh, JMJD2A Tudor inh)
CN1CCN(c2cc3c(c4c2[nH]c2ccccc24)C(=O)CC(C)(C)C3)CC1	Sfp inh inconclusive, G9a block 56.2µM, JMJD2A Tudor inh inconclusive (no result: L3MBTL1 inh)
CCOc1ccc(NC(=O)Cc2ccc(-n3c(C)nc4cccnc43)cc2)cc1	none (no result: Sfp inh, L3MBTL1 inh)
NCCNC(=O)Cn1c(=O)c2c3c(sc2n(Cc2ccccc2)c1=O)CCCC3	BAZ2B block inconclusive (no result: L3MBTL1 inh)
Cn1cc(P(=O)(N2CCOCC2)N2CCOCC2)cc1P(=S)(N1CCOCC1)N1CCOCC1	Sfp inh 20µM, G9a block 39.8µM
Cc1cnc2c(C(=O)O)cnn2c1	G9a block 56µM, HP1b binding inh inconclusive, BAZ2B block inconclusive, JMJD2A Tudor inh inconclusive (no result: L3MBTL1 inh)
COc1cccc(CN2CCNC(=O)C2CC(=O)NC2Cc3ccccc3C2)c1 (configuration not stated)	G9a block 45µM, BAZ2B block inconclusive
CCC(=O)O[C@H]1C(O[C@@H]2C(C)[C@H](O[C@H]3C[C@@](C)(OC)C(O)C(C)O3)C(C)C(=O)OC(CC)[C@@](C)(O)C(O)[C@H](C)C(=O)C(C)C[C@]2(C)O)OC(C)CC1N(C)C (some centres not stated)	none (no result: HP1b binding inh, BAZ2B block, L3MBTL1 inh, JMJD2A Tudor inh)
Cc1ccc(-c2nn(-c3ccccc3)cc2/C=C2\SC(=S)N(CC(=O)O)C2=O)cc1	Sfp inh 50µM, G9a block 35µM, BAZ2B block 22µM, JMJD2A Tudor inh 40µM
COc1ccccc1-c1sc2ccccc2c1-c1ccc(OCCN2CCOCC2)cc1	JMJD2A Tudor inh 50.1µM (no result: Sfp inh, G9a block, BAZ2B block)
COCCn1c(SCC(=O)c2ccc(CNC(C)=O)o2)nc2ccccc2c1=O	JMJD2A Tudor inh 79µM
CCNC(=S)/N=C(/Nc1ccc(OC)cc1)Nc1nc(C)cc(C)n1	Sfp inh 3.16µM
CCOc1ccc(C(=O)CCc2nc3ccccc3s2)cc1	none
Cc1ccc2[nH]cc(C(=O)CN3CCN(C)CC3)c2c1	none (no result: G9a block)
CCCCN(CCCC)C(=O)c1cc(Cl)ccc1[N+](=O)[O-]	none
Cc1ccccc1Cn1cc(S(=O)(=O)c2ccc(Cl)cc2)c(=O)c2cc3c(cc21)OCO3	none (no result: Sfp inh, L3MBTL1 inh)
CCC(Oc1ccccc1F)C(=O)N1CCC(c2nc3ccccc3s2)CC1 (configuration not stated)	none (no result: Sfp inh, L3MBTL1 inh)
CCc1ccc(C(=O)c2cn(CC(=O)NC3CCCCC3)c3nc(C)ccc3c2=O)cc1	none (no result: Sfp inh, L3MBTL1 inh)
CCN(CC)S(=O)(=O)c1ccc(C)c(NC(=S)N2CCN(C/C=C/c3ccccc3)CC2)c1	G9a block 35.5µM, BAZ2B block inconclusive, L3MBTL1 inh inconclusive
CNCc1ccccc1Sc1cc(O)ccc1O	Sfp inh 22µM, G9a block 1µM, HP1b binding inh 10µM, BAZ2B block 35µM, JMJD2A Tudor inh 18µM
CC1CCc2[nH]c3ccc(C(=O)N(C)CC(=O)Nc4ccccc4Br)cc3c2C1 (configuration not stated)	G9a block 44.7µM, BAZ2B block inconclusive, L3MBTL1 inh inconclusive, JMJD2A Tudor inh inconclusive (no result: Sfp inh)
CCC(=O)N1CCc2cc(S(=O)(=O)NCCC(=O)Nc3cc(C)ccc3OC)ccc21	none (no result: Sfp inh, BAZ2B block, L3MBTL1 inh)
NC(=O)[C@@H]1CC2(CC(c3cccc(NC(=O)[C@H]4CCC(=O)N4)c3)=NO2)CN1C(=O)COc1ccc(Cl)cc1 (some centres not stated)	G9a block inconclusive, BAZ2B block 79µM, JMJD2A Tudor inh inconclusive (no result: L3MBTL1 inh)
Cc1nnc(NC(=O)c2cc(-c3ccco3)nc3ccccc23)s1	G9a block 39.8µM, BAZ2B block 39.8µM, L3MBTL1 inh 6.31µM (no result: Sfp inh, HP1b binding inh, JMJD2A Tudor inh)
O=C(CCS(=O)(=O)c1ccc(F)cc1)Nc1ccc(N2CCN(Cc3ccccc3)CC2)cc1	G9a block inconclusive (no result: Sfp inh)
Cc1[nH]nc(SCC(=O)Nc2ccc(C#N)cc2)c1[N+](=O)[O-]	G9a block 35µM
Oc1cc(Br)ccc1C=Nc1ccc(N2CCCCC2)cc1	G9a block 45µM, BAZ2B block inconclusive

Source: PubChem
